Data on 9 compounds can be found in PubChem BioAssay (NCI).

Molecules are shown by their SMILES. About 83,000 compounds went through this panel and 20% of them were active in at least one assay; those are over-represented in the sample as a whole.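 Single-dose data. Exposure time 48 hours. Values below 10 considered active.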 Unmarked numbers belong to inactive results. Activity calls are given as the source filed them.

Among the test systems are SR leukemia; RPMI-8226 leukemia; OVCAR-8 ovarian; OVCAR-5 ovarian; OVCAR-4 ovarian; SK-OV-3 ovarian; IGROV1 ovarian; OVCAR-3 ovarian; HS 578T breast; NCI/ADR-RES ovarian; T-47D breast; MDA-MB-435 melanoma; SW-620 colon; MCF7 breast; HCT-116 colon; HCC-2998 colon; KM12 colon; BT-549 breast.
Assay in all cases: NCI-60 one-dose screen, 48 h (100 = growth as untreated, 0 = no growth, -100 = all killed)
Common to all, as to settings: 10 µM unless noted

Turning to `CN(C)S(=O)(=O)c1ccc(-c2nc(C(Cl)Cl)nc3cc(-c4ccc(F)cc4)nn23)cc1`, the growth in the assay with SR leukemia was 8.24% (active); in the assay on RPMI-8226 leukemia, 7.75% (active); in the assay on OVCAR-8 ovarian it was 2.7% (active); in the assay with OVCAR-5 ovarian, 18.3%; with OVCAR-4 ovarian, 21.1%; with SK-OV-3 ovarian it was 0.219% (active). Also, the growth with IGROV1 ovarian is 0.61% (active); in the assay with OVCAR-3 ovarian it was 8.15% (active); with HS 578T breast, 20.3%; in the assay on NCI/ADR-RES ovarian, 3.66% (active); in the assay on T-47D breast, 38%; with MDA-MB-435 melanoma, 6.53% (active). For the same compound, the growth is 4.42% (active) in the assay with SW-620 colon; 15% in the assay with MCF7 breast; -0.738% (active) in the assay with HCT-116 colon; 8.78% (active) in the assay with HCC-2998 colon; 7.53% (active) in the assay on KM12 colon.

`CCOC(=O)c1c(NC(=O)c2cccc(C(F)(F)F)c2)sc2c1CCC(=O)C2`: the growth with SR leukemia is 8.07% (active); in the assay on RPMI-8226 leukemia it was 7.65% (active); with OVCAR-8 ovarian it was 19.7%; in the assay on OVCAR-5 ovarian, 40.4%; in the assay on OVCAR-4 ovarian, 0.236% (active); in the assay on SK-OV-3 ovarian it was 82.4%. For the same compound, the growth was 18.4% in the assay on IGROV1 ovarian; 25.8% in the assay on OVCAR-3 ovarian; 36.5% with HS 578T breast; 12.5% in the assay with NCI/ADR-RES ovarian; 17.8% with T-47D breast; 59.4% in the assay on MDA-MB-435 melanoma. Further, the growth with SW-620 colon was 13.8%; in the assay on MCF7 breast it was 34.7%; in the assay on HCT-116 colon, 12.3%; with HCC-2998 colon, 87%; in the assay on KM12 colon, 32.2%.

Turning to `O=C(CSc1cc[n+](CCCCO)c2ccccc12)n1ccc2ccccc21`, the growth is 90.3% with SR leukemia; 103% in the assay with RPMI-8226 leukemia; 95.5% in the assay on OVCAR-8 ovarian; 102% with OVCAR-5 ovarian; 105% in the assay on OVCAR-4 ovarian; 91% in the assay with SK-OV-3 ovarian. For the same compound, the growth in the assay on IGROV1 ovarian was 20.2%; in the assay on OVCAR-3 ovarian, 104%; in the assay with HS 578T breast, 106%; with NCI/ADR-RES ovarian, 105%; with T-47D breast, 96.6%; in the assay with MDA-MB-435 melanoma it was 107%. Also, the growth was 99% in the assay with SW-620 colon; 94.6% in the assay on MCF7 breast; 99.6% in the assay on HCT-116 colon; 113% in the assay with HCC-2998 colon; 96.9% in the assay on KM12 colon.

Consider `CC(Nc1c(C#N)cnc2ccc(-c3cncc(O)c3)cc12)c1ccccc1` (stereo not drawn), for which the growth is 6.19% (active) with SR leukemia; 11.3% in the assay with RPMI-8226 leukemia; 13% in the assay on OVCAR-8 ovarian; 25.6% in the assay on OVCAR-5 ovarian; -17.5% (active) in the assay with OVCAR-4 ovarian; -3.84% (active) in the assay on SK-OV-3 ovarian. The growth is -20.3% (active) in the assay on IGROV1 ovarian; 7.92% (active) in the assay with OVCAR-3 ovarian; -18.3% (active) in the assay with HS 578T breast; 12.4% with NCI/ADR-RES ovarian; -18.3% (active) in the assay on BT-549 breast; 25.2% in the assay on MDA-MB-435 melanoma. Also, the growth is 10.1% with SW-620 colon; 0.808% (active) with MCF7 breast; 3.68% (active) with HCT-116 colon; 19.5% in the assay on HCC-2998 colon; 4.85% (active) with KM12 colon.

`Oc1[nH]c2ccc(Cl)cc2c1N=Nc1nc(N=Nc2c(O)[nH]c3ccc(Cl)cc23)nc(N2CCCCC2)n1`: the growth in the assay on SR leukemia was 24.5%; in the assay with RPMI-8226 leukemia, 57%; in the assay on OVCAR-8 ovarian, 25.9%; in the assay with OVCAR-5 ovarian it was 38.2%; in the assay on OVCAR-4 ovarian, 42.2%; in the assay with SK-OV-3 ovarian it was 94.5%. The growth with IGROV1 ovarian was 22.9%; in the assay with OVCAR-3 ovarian it was 76.9%; with HS 578T breast, 36.2%; with NCI/ADR-RES ovarian, 101%; in the assay on T-47D breast, 81.5%; with BT-549 breast it was 122%. The growth was 15.5% in the assay on SW-620 colon; 51.7% in the assay on MCF7 breast; 23.9% in the assay on HCT-116 colon; 38.7% with HCC-2998 colon; 47.6% in the assay on KM12 colon.

In the case of `NC(=O)c1c(NC(=O)c2ccc(C(F)(F)F)cc2)sc2c1CCC(=O)C2`, the growth with SR leukemia is 1.33% (active); with RPMI-8226 leukemia, -30.3% (active); with OVCAR-8 ovarian, 9.01% (active); in the assay with OVCAR-5 ovarian it was 9.87% (active); in the assay with OVCAR-4 ovarian it was -66.9% (active); with SK-OV-3 ovarian, 37.5%. For the same compound, the growth in the assay with IGROV1 ovarian is 16.2%; with OVCAR-3 ovarian, -17.2% (active); in the assay with HS 578T breast, 19.4%; with NCI/ADR-RES ovarian it was 0.891% (active); with T-47D breast, -28.9% (active); with MDA-MB-435 melanoma, -8.14% (active). The growth was -17.5% (active) in the assay on SW-620 colon; 5.66% (active) in the assay on MCF7 breast; 3.88% (active) in the assay with HCT-116 colon; 32.3% in the assay with HCC-2998 colon; 3.34% (active) in the assay with KM12 colon.

With `CN1CCN(c2ccc(Nc3nc(NCCCNS(=O)(=O)c4cccc(F)c4)c4sccc4n3)cc2)CC1`, the growth was 9.04% (active) in the assay on SR leukemia; 7.54% (active) in the assay with RPMI-8226 leukemia; 50.2% in the assay on OVCAR-8 ovarian; 73.4% in the assay on OVCAR-5 ovarian; 18.3% in the assay on OVCAR-4 ovarian; 115% in the assay on SK-OV-3 ovarian. The growth in the assay with IGROV1 ovarian was 68.9%; in the assay with OVCAR-3 ovarian, 9.74% (active); in the assay on HS 578T breast it was 50.4%; with NCI/ADR-RES ovarian it was 70.8%; with BT-549 breast, 42.7%; with MDA-MB-435 melanoma, 14.1%. Also, the growth is 46.5% in the assay on SW-620 colon; 25.7% in the assay with MCF7 breast; 11.1% in the assay with HCT-116 colon; 37.9% in the assay with HCC-2998 colon; 54% in the assay on KM12 colon.

In the case of `CN1CCN(c2ccc(Nc3nc(NCCCNS(=O)(=O)c4cccc5ccccc45)c4sccc4n3)cc2)CC1`, the growth was 4.12% (active) in the assay on SR leukemia; -2.5% (active) in the assay on RPMI-8226 leukemia; 5.7% (active) in the assay on OVCAR-8 ovarian; 10.8% with OVCAR-5 ovarian; -35.6% (active) in the assay with OVCAR-4 ovarian; -18% (active) in the assay on SK-OV-3 ovarian. The growth was 6.32% (active) with IGROV1 ovarian; -62.7% (active) with OVCAR-3 ovarian; -25% (active) in the assay on HS 578T breast; 13.5% in the assay on NCI/ADR-RES ovarian; -87.3% (active) with BT-549 breast; -73% (active) in the assay with MDA-MB-435 melanoma. The growth in the assay with SW-620 colon is -0.438% (active); with MCF7 breast, -20.9% (active); in the assay with HCT-116 colon, -73% (active); in the assay on HCC-2998 colon, -51.4% (active); with KM12 colon, 4.02% (active).

`CCCCCCN1C=C/C(=C\C(=O)n2ccc3ccccc32)c2ccccc21`: the growth in the assay with SR leukemia is 54.3%; in the assay with RPMI-8226 leukemia, 12.7%; in the assay with OVCAR-8 ovarian, 73.8%; in the assay with OVCAR-5 ovarian, 90.9%; with OVCAR-4 ovarian it was 33.3%; in the assay with SK-OV-3 ovarian, 59.9%. For the same compound, the growth is 42.9% in the assay with IGROV1 ovarian; 58.4% with OVCAR-3 ovarian; 84.9% in the assay on HS 578T breast; 84.7% in the assay on NCI/ADR-RES ovarian; 31.1% with T-47D breast; 65% with BT-549 breast. Besides, the growth in the assay with SW-620 colon was 79.2%; in the assay on MCF7 breast, 29.2%; in the assay on HCT-116 colon it was 48.4%; with HCC-2998 colon, 34.6%; in the assay with KM12 colon it was 67.1%.
